The structures appear in SMILES notation. The whole screen tested about 71,000 compounds, of which about 180 (0.25%) were called active. Many of the other results were omitted from the sample, so actives are more common in it than they were. Unmarked numbers belong to inactive results. Calls follow the shape of the dose curve; as a rule, active = well fitted curve in the direction sought with a large enough effect; inconclusive = small, poorly fitted or top-dose-only effect; inactive = flat fitted curve, though single readings scatter.

The source of these data is PubChem BioAssay AID603 (National Center for Advancing Translational Sciences (NCATS), 2007).
% is scaled to controls: 0 for no effect and ±100 for the full control effect.

The experiment concerns DNA polymerase III holoenzyme (E. coli). The experiment is described as follows: qHTS Assay for Inhibitors of DNA Polymerase III Holoenzyme System. The following applies: reconstituted DNA polymerase III holoenzyme replication, biochemical; series mostly up to 57.1 µM; activity change, negative = inhibition: at the top concentration. Here is the method:
NIH Molecular Libraries Screening Centers Network [MLSCN]
NIH Chemical Genomics Center [NCGC]
Assay Provider: Charles McHenry, University of Colorado
E. coli DNA polymerase III holoenzyme complex was assayed for DNA production by fluorescent detection of the double-stranded DNA product with PicoGreen dye. The holoenzyme complex was reconstituted from the following purified protein components: DNA Polymerase III, beta subunit processivity factor, SSB single-stranded DNA binding protein, and Primase. Single-stranded, circular M13Gori was used as a substrate with dNTPs and NTPs also supplied to the substrate reagent. Compounds from the NCGC collection were incubated with the holoenzyme mixture for 15 min at room temperature to allow binding to occur, and then the reaction was started by the addition of substrate. After 30 min incubation at room temperature, PicoGreen solution containing EDTA was added to stop the reaction and to visualize the double-stranded DNA produced. Reaction progress was measured in a ViewLux CCD imager in fluorescence intensity mode by using 480 nm excitation and 540 nm emission filter set.
NCGC Assay Protocol Summary:
Buffer. 50 mM Hepes-KOH, pH 7.5, 5 % Glycerol, 0.02% NP40, 30 mM potassium;
glutamate, 1.5 mM Magnesium Acetate, 16 uM TCEP.
Buffer in columns 3 and 4 as negative control (no enzyme).
Substrate solution: 5 uM each dATP, dGTP, dCTP and TTP, 50 uM each GTP, CTP, UTP and 200 uM ATP, 1.4 nM M13gori (final concentrations).
Enzyme: 154 nM SSB, 2 nM Primase, 1 nM Beta, 0.35 nM Pol III (final concentrations).
PicoGreen/EDTA: 10 mM Tris-HCl, 10 mM EDTA, 5 uM PicoGreen (final concentrations).
Control titration: ChemBridge 5805060 (from 10 mM, then 1:2, in duplicate) was pin-transferred to upper half of column 2.
Three uL of holoenzyme mixture were dispensed to 1536-well Greiner black solid bottom plates. Compounds and controls (23 nL) were transferred via Kalypsys PinTool. The plates were incubated for 15 min at room temperature, and then 1 uL of substrate solution was added to start the reaction. After room temperature incubation for 35 minutes, 1 uL of PicoGreen solution was added to each well and the plates were read 480 nm excitation and 540 nm emission using ViewLux (Perkin-Elmer) High-throughput CCD imager and fluorescence protocol settings.
Keywords: NIH Roadmap, MLSCN, MLI, MLSMR, qHTS, NCGC, DNA Polymerase III, DNAPol3, DNAPoly3, DNA replication targets
For orientation: qHTS replaces the single test concentration by a dilution series.
As for `Cc1ccccc1C(=O)NCCN=C1NS(=O)(=O)c2ccccc21`, the “activity change, negative = inhibition” value is 2.9%.

Take `CC[C@]1([C@H]2O[C@@H]([C@@H]3O[C@](O)(CO)[C@@H](C)C[C@H]3C)C[C@H]2C)CC[C@@H]([C@]2(C)CC[C@@]3(C[C@@H](O)[C@@H](C)[C@@H]([C@H](C)[C@H](OC)[C@H](C)C(=O)O)O3)O2)O1`: the “activity change, negative = inhibition” value is -3.8% [at 25.6 µM].

As to `CCc1nnc(NS(=O)(=O)c2ccc(NS(=O)(=O)c3ccccc3)cc2)s1`, the “activity change, negative = inhibition” value is -14.1%.

Regarding `O=C1c2cccc3cccc(c23)N1CN1CCN(c2ccccn2)CC1`, the “activity change, negative = inhibition” value is -6.4%.

With `CN1C(=O)CC(N2CCN(c3ccccn3)CC2)C1=O` (centres undefined), the “activity change, negative = inhibition” value was 4.6%.

`C[N+]1(CCN=C=NC2CCCCC2)CCOCC1`: the activity change, negative = inhibition was -1.6% [at 11.4 µM].

On to `CN(C)c1ncc2nc(-c3ccc(F)cc3)c(=O)n(Cc3ccc(F)cc3)c2n1`, for which the “activity change, negative = inhibition” value is -10.5%.

With `COc1cccc2sc(Nc3nc(C)c(C(C)=O)s3)nc12`, the “activity change, negative = inhibition” value was -4.5%.

As for `COc1ccc(CCNC(=O)CCn2c(=O)oc3ccccc32)cc1OC`, the “activity change, negative = inhibition” value was -6.6%.

In the case of `O=C(Nc1ccccc1C(=O)N1CCOCC1)C1CCC(=O)N1C1CCCC1` (centres undefined), the “activity change, negative = inhibition” value is -7.4%.

With `COc1cc(=O)[nH]c(=O)n1C(=O)Cc1ccccc1`, the “activity change, negative = inhibition” value is -6%.

Regarding `CN(C)C(=O)c1ccc(-c2cncnc2NC2CCNCC2)cc1`, the “activity change, negative = inhibition” value was -0.4%.

Regarding `N#Cc1ccccc1-c1ccc2ncnc(NCc3cccnc3)c2c1`, the “activity change, negative = inhibition” value was -7.4%.

For `O=C(OCC(COC(=O)c1ccccc1)(COC(=O)c1ccccc1)COC(=O)c1ccccc1)c1ccccc1`, the “activity change, negative = inhibition” value is 0.5%.

For the molecule `COc1ccccc1-c1c(C)nn2c(C)c(C(C)=O)cnc12`, the “activity change, negative = inhibition” value is -6.3%.

Consider `C[C@@H](C(=O)Nc1ccc2ccccc2c1)[C@@H]1C[C@@]1(C)[C@@H](NC(=O)c1cccnc1)c1ccccc1`, for which the “activity change, negative = inhibition” value is 2.5%.

For `CCC(C)(C)n1nnnc1C(c1cccs1)N1CCN(c2nc3ccccc3s2)CC1` (centres undefined), the “activity change, negative = inhibition” value was -3.1%.

On to `CC1COC2C(O1)N(S(C)(=O)=O)CCN2S(C)(=O)=O` (centres undefined), for which the “activity change, negative = inhibition” value was -5.1%.

For the molecule `c1ccc2nc(C3=NCCN3)cnc2c1`, the “activity change, negative = inhibition” value is -3.7%.

As to `Cc1ccccc1C(=O)O`, the “activity change, negative = inhibition” value is 1.3%.

As for `CC(C)c1nnc(NC(=O)C2CCCN2S(=O)(=O)c2ccc(Cl)cc2)s1` (centres undefined), the “activity change, negative = inhibition” value is -2.6%.

As to `COc1ccc(Cn2cccc(NC(=O)Nc3ccc(C#N)cc3)c2=O)cc1`, the “activity change, negative = inhibition” value was -2.6%.

For `Cc1cc(C)cc(N(CC(=O)Nc2c(C)n(C)n(-c3ccccc3)c2=O)S(C)(=O)=O)c1`, the activity change, negative = inhibition was 2.7% [at 11.4 µM].

For the molecule `CCn1c(CSc2ncccn2)nnc1SCC(=O)N1c2ccccc2CC1C` (centres undefined), the “activity change, negative = inhibition” value was -3.1%.

With `COCCn1c(=O)c(CCc2ccccc2)nc2cncnc21`, the “activity change, negative = inhibition” value is -7.4%.

`CCOC(=O)N1CCN(C(=O)COc2ccc(Br)cc2)CC1`: the activity change, negative = inhibition is 0.2% [at 11.4 µM].

Turning to `O=C(NCCCN1CCCCCC1)c1ccc(N2CCCC2=O)cc1`, the “activity change, negative = inhibition” value is -2.7%.

For `COc1ccccc1CNc1ncnc2ccc(-c3c(C)noc3C)cc12`, the “activity change, negative = inhibition” value is -1.2%.

For `CC(=O)N=c1ncn(CC(COC(C)=O)OC(C)=O)c2nc[nH]c12` (centres undefined), the “activity change, negative = inhibition” value is -5.5%.

Turning to `N#Cc1c(N)sc2c1CCN(C(=O)OCc1ccccc1)C2`, the “activity change, negative = inhibition” value is -0.3%.

Consider `Cc1ccnc(N)c1`, for which the “activity change, negative = inhibition” value is -0.2%.

As for `CC(C)(C)[Si](OCC[C@@H]1C[C@@]1(C)[C@@H](NP(=O)(c1ccccc1)c1ccccc1)c1ccccc1)(c1ccccc1)c1ccccc1`, the “activity change, negative = inhibition” value was 2.2%.

On to `COc1ccc2oc(=O)c(C(=O)O)cc2c1`, for which the “activity change, negative = inhibition” value was 0.4%.

`O=C(CN1CCOc2ccccc21)N1CCC(Cc2ccccc2)CC1`: the “activity change, negative = inhibition” value was 0.5%.

Consider `O=C1CN(C(=O)COC(=O)C2CC(=O)N(Cc3ccco3)C2)c2ccccc2N1` (centres undefined), for which the “activity change, negative = inhibition” value was -5.6%.

With `c1ccc(Cc2nn3c(Cn4cnc5ccccc54)nnc3s2)cc1`, the “activity change, negative = inhibition” value was -6.2%.

For the molecule `CN(C)CCCNC(=O)c1ccc2[nH]c3ccccc3c2c1`, the “activity change, negative = inhibition” value was -5.1%.

Consider `COc1ccccc1CCn1c(=O)c(-c2cn(C)c3ccccc23)nc2cncnc21`, for which the “activity change, negative = inhibition” value is -6.9%.

As to `Cc1c(NC(=O)C(C)OC(=O)c2cc3c4ccccc4n(C)c3s2)c(=O)n(-c2ccccc2)n1C` (centres undefined), the “activity change, negative = inhibition” value was -9%.

On to `COCCn1nnnc1C(c1ccccc1Cl)N1CCN(c2ccccc2OC)CC1` (centres undefined), for which the “activity change, negative = inhibition” value was -7.9%.

Consider `C[N+](C)(CCCCCC[N+](C)(C)CCCN1C(=O)c2cccc3cccc(c23)C1=O)CCCN1C(=O)c2cccc3cccc(c23)C1=O`, for which the Potency is 15.8 µM (active).

`Cc1c(-c2nn(C)c(=O)c3ccccc23)oc2ccc(F)cc2c1=O`: the “activity change, negative = inhibition” value is -0.7%.

On to `O=C(c1ccncc1)N1CCC2(CCN(Cc3cc(C(F)(F)F)cc(C(F)(F)F)c3)CC2)CC1`, for which the “activity change, negative = inhibition” value is -6.3%.

`CCOc1ccc(-c2nnc3ccc(SC)nn23)cc1`: the “activity change, negative = inhibition” value is -4.6%.

In the case of `Cc1cc(=O)oc(C)c1C(=O)NCc1ccc(F)cc1`, the “activity change, negative = inhibition” value was -6.9%.

As for `Cc1cccc(C(=O)O)c1`, the “activity change, negative = inhibition” value was 7.4%.

Consider `N#Cc1cccc(-c2ccc3ncnc(NCc4cccs4)c3c2)c1`, for which the “activity change, negative = inhibition” value is -0.5%.

Take `CS(=O)(=O)Nc1cccc(-c2cncnc2Nc2ccccc2)c1`: the “activity change, negative = inhibition” value was -2%.

In the case of `O=C(C1CCCO1)N1CCC(c2nc3ccccc3[nH]2)CC1` (centres undefined), the “activity change, negative = inhibition” value was -5.1%.

Regarding `NCCNCC1CCNCC1`, the activity change, negative = inhibition is -9.7% [at 11.4 µM].

As for `CC(C)C[C@H](NC(=O)NCCc1ccc(Cl)cc1)C(=O)O`, the “activity change, negative = inhibition” value is 0.4%.

Take `CC(=O)N1[C@H](C)C=C[C@]1(Cc1ccccc1)C(=O)NCc1ccccn1`: the “activity change, negative = inhibition” value is 10.3%.

Turning to `COC(=O)C1(Cc2ccccc2)C=C2C(=C(C)C(=O)C2C)CN1` (centres undefined), the “activity change, negative = inhibition” value is -5.5%.

Consider `CCCCCCc1ccc(O)cc1O`, for which the “activity change, negative = inhibition” value is 0.2%.
